In PubChem BioAssay (NCI) one finds growth data, which are given here for 13 compounds.

About 83,000 compounds went through this panel and 20% of them were active in at least one assay; those are over-represented in the sample as a whole.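 A percent growth of 40 corresponds to 60% growth inhibition; 0 means no net growth; -100 means all cells died. Active threshold: below 10.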 Values without a mark were called inactive. Active and inactive are the calls of the source.

Test systems include HCT-15 colon; HT29 colon; SNB-19 CNS; U251 CNS; PC-3 prostate; SK-MEL-5 melanoma; UACC-62 melanoma; LOX IMVI melanoma; SK-MEL-28 melanoma.
Common to all, as to test: NCI-60 one-dose screen, 48 h (100 = growth as untreated, 0 = no growth, -100 = all killed)
Details in all cases: 10 µM unless noted

With `C=C1C(=O)O[C@H]2[C@H]1CC/C(Cn1cc(Cc3c[nH]c4ccccc34)nn1)=C\CC[C@@]1(C)O[C@@H]21`, the growth was -25.9% (active) in the experiment on HCT-15 colon; 3.04% (active) in the experiment with HT29 colon; 65.4% in the experiment on SNB-19 CNS; 37.6% with U251 CNS; 38.7% in the experiment on PC-3 prostate; 24.9% with SK-MEL-5 melanoma. For the same compound, the growth was 38% in the experiment on UACC-62 melanoma, -76.2% (active) in the experiment with LOX IMVI melanoma and 20% in the experiment on SK-MEL-28 melanoma.

With `O=C1O[C@H]([C@H](O)CO)C(O)=C1O`, the growth in the experiment on HCT-15 colon is 103%; in the experiment on HT29 colon, 105%; in the experiment on SNB-19 CNS, 95.8%; in the experiment with U251 CNS, 101%; in the experiment on PC-3 prostate it was 96%; in the experiment with SK-MEL-5 melanoma it was 104%. The growth in the experiment on UACC-62 melanoma is 98.1%; with LOX IMVI melanoma it was 94.8%; with SK-MEL-28 melanoma it was 117%.

For the compound `C(=N\Nc1ccccn1)/c1ccccn1`, the growth is 42.7% with HCT-15 colon; 19% in the experiment with HT29 colon; 40.4% in the experiment on SNB-19 CNS; 13.4% in the experiment on U251 CNS; 63.5% in the experiment with PC-3 prostate; -4.55% (active) with SK-MEL-5 melanoma. For the same compound, the growth in the experiment with UACC-62 melanoma was 2.66% (active); with LOX IMVI melanoma, -11.6% (active); with SK-MEL-28 melanoma it was 34.8%.

Turning to `CC[C@@H](C)OC(=O)c1nn(C(C)=O)c2ccccc12`, the growth is 89.9% in the experiment on HCT-15 colon; 107% with HT29 colon; 100% in the experiment on SNB-19 CNS; 99.4% with U251 CNS; 103% in the experiment with PC-3 prostate; 94.1% with SK-MEL-5 melanoma. In addition, the growth is 99.2% in the experiment on UACC-62 melanoma, 95.6% in the experiment with LOX IMVI melanoma and 114% in the experiment with SK-MEL-28 melanoma.

Regarding `COc1ccc(C/C(C)=C(\c2ccc(Cl)cc2)c2ccc(OCCN3CCCCCC3)cc2)cc1`, the growth with HCT-15 colon was 43.1%; in the experiment with HT29 colon, 15.7%; with SNB-19 CNS, 84.6%; with U251 CNS it was 64.5%; with PC-3 prostate, 69.2%; with SK-MEL-5 melanoma, 80%. Further, the figures for the growth with UACC-62 melanoma, in the experiment with LOX IMVI melanoma and in the experiment with SK-MEL-28 melanoma were 93.2%, 90% and 91%, respectively.

As for `CC(=O)O[C@H]1CC[C@]2(C)[C@H]3CC[C@@H]4[C@H]5[C@H](C(C)C)CC[C@]5(C(=O)OCC(CO)(CO)N=C(N)N)CC[C@@]4(C)[C@]3(C)CC[C@H]2C1(C)C`, the growth was 10.4% in the experiment on HCT-15 colon; -69% (active) in the experiment on HT29 colon; 58.5% in the experiment with SNB-19 CNS; -96.4% (active) with U251 CNS; 41.2% with PC-3 prostate; 81.2% with SK-MEL-5 melanoma. For the same compound, the growth was 86.8% with UACC-62 melanoma, -48.8% (active) in the experiment on LOX IMVI melanoma and 84.9% in the experiment with SK-MEL-28 melanoma.

With `CCC(=O)Oc1ccc(/C(=C(\C)c2ccccc2)c2ccc(OCCN(CC)CC)cc2)cc1`, the growth is 54.3% with HCT-15 colon; 7.83% (active) in the experiment with HT29 colon; 87.8% with SNB-19 CNS; 71.6% with U251 CNS; 66.7% in the experiment with PC-3 prostate; 74.8% in the experiment with SK-MEL-5 melanoma. Besides, the growth in the experiment on UACC-62 melanoma was 93.4%; in the experiment with LOX IMVI melanoma, 87.8%; with SK-MEL-28 melanoma, 80.3%.

Take `O=[N+]([O-])c1cccc(-c2nc3sccn3c2-c2ccnc(NCCCNS(=O)(=O)c3ccc(F)cc3)n2)c1`: the growth was -3.76% (active) with HCT-15 colon; 18.4% in the experiment with HT29 colon; 29.3% in the experiment with SNB-19 CNS; 26.8% in the experiment with U251 CNS; -3.27% (active) with PC-3 prostate; -76.7% (active) in the experiment on SK-MEL-5 melanoma. Further, the growth was -45% (active) with UACC-62 melanoma, -21.3% (active) in the experiment on LOX IMVI melanoma and -1.76% (active) with SK-MEL-28 melanoma.

`CCOC(=O)c1cnc2cc(Cl)c(F)cc2c1Nc1cccc(NS(C)(=O)=O)c1`: the growth was 89.3% with HCT-15 colon; 122% with HT29 colon; 93.9% in the experiment with SNB-19 CNS; 106% in the experiment with U251 CNS; 101% in the experiment with PC-3 prostate; 98.3% with SK-MEL-5 melanoma. Also, the growth is 87.8% in the experiment with UACC-62 melanoma, 91.2% with LOX IMVI melanoma and 114% with SK-MEL-28 melanoma.

`Brc1cccc(-c2cc(-c3ccc4c(c3)OCCO4)[nH]n2)c1`: the growth in the experiment on HCT-15 colon is 15.9% [25 µM]; in the experiment with HT29 colon it was 1.56% [25 µM] (active); in the experiment on SNB-19 CNS, 34% [25 µM]; with U251 CNS, 22% [25 µM]; in the experiment with PC-3 prostate it was 26.3% [25 µM]; in the experiment on SK-MEL-5 melanoma, 10% [25 µM]. The growth in the experiment with UACC-62 melanoma was 36.8% [25 µM]; in the experiment on LOX IMVI melanoma, 34% [25 µM]; in the experiment with SK-MEL-28 melanoma, 59.7% [25 µM].

With `CSc1nc2sc3c(c2c(=O)n1-c1ccc(C(C)C)cc1)CCC(=O)C3`, the growth in the experiment on HCT-15 colon was -15.9% (active); with HT29 colon, 11.4%; with SNB-19 CNS, 9.58% (active); in the experiment with U251 CNS, -80% (active); in the experiment with PC-3 prostate it was -6.64% (active); with SK-MEL-5 melanoma, -79.9% (active). Further, the growth in the experiment with UACC-62 melanoma is -20.8% (active); with LOX IMVI melanoma it was -39.6% (active); in the experiment on SK-MEL-28 melanoma, 28.7%.

Consider `O=C(O)c1cn(C2CC2)c2cc(N3CCN(Cc4nc5c(cnn5-c5ccc([N+](=O)[O-])cc5)c(=O)[nH]4)CC3)c(F)cc2c1=O`, for which the growth with HCT-15 colon is 102%; with HT29 colon it was 102%; with SNB-19 CNS, 106%; in the experiment with U251 CNS it was 106%; in the experiment on PC-3 prostate, 93.9%; in the experiment with SK-MEL-5 melanoma, 99%. Further, the figures for the growth in the experiment with UACC-62 melanoma, with LOX IMVI melanoma and in the experiment on SK-MEL-28 melanoma were 86.6%, 101% and 106%, respectively.

Regarding `O=C(CN1CCN(c2cc3c(cc2F)c(=O)c(C(=O)N/N=C/c2ccccc2)cn3C2CC2)CC1)N/N=C\c1ccccc1`, the growth with HCT-15 colon was 53.9%; in the experiment on HT29 colon it was 73.4%; in the experiment on SNB-19 CNS, 74%; in the experiment with U251 CNS, 83.7%; in the experiment with PC-3 prostate, 50%; with SK-MEL-5 melanoma it was 83%. For the same compound, the growth with UACC-62 melanoma was 71.4%; in the experiment with LOX IMVI melanoma, 72.6%; in the experiment on SK-MEL-28 melanoma, 88.9%.
